What is called AC50 is the concentration giving half of the maximal activity seen.

For assay [1], the target named is human Phosphodiesterase 10 (PDE10), PDE10A (gene 10846) (UniProt Q9Y233). Kind of assay: NVS_ENZ_hPDE10: NovaScreen (NVS) Enzymatic Assay for human Phosphodiesterase 10 (PDE10) (AID 2283195). An outline of the steps: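 Fluorescence/mobility-shift readout of PDE10A enzyme activity, taken 1 h post-dosing. Primary screen in duplicate at 25 uM; actives (e.g. ≥30% inhibition) retested as singleton concentration-response, top concentration 50 uM.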
Sequence of human Phosphodiesterase 10 (PDE10), PDE10A (gene 10846) (Q9Y233 whole entry, looked up): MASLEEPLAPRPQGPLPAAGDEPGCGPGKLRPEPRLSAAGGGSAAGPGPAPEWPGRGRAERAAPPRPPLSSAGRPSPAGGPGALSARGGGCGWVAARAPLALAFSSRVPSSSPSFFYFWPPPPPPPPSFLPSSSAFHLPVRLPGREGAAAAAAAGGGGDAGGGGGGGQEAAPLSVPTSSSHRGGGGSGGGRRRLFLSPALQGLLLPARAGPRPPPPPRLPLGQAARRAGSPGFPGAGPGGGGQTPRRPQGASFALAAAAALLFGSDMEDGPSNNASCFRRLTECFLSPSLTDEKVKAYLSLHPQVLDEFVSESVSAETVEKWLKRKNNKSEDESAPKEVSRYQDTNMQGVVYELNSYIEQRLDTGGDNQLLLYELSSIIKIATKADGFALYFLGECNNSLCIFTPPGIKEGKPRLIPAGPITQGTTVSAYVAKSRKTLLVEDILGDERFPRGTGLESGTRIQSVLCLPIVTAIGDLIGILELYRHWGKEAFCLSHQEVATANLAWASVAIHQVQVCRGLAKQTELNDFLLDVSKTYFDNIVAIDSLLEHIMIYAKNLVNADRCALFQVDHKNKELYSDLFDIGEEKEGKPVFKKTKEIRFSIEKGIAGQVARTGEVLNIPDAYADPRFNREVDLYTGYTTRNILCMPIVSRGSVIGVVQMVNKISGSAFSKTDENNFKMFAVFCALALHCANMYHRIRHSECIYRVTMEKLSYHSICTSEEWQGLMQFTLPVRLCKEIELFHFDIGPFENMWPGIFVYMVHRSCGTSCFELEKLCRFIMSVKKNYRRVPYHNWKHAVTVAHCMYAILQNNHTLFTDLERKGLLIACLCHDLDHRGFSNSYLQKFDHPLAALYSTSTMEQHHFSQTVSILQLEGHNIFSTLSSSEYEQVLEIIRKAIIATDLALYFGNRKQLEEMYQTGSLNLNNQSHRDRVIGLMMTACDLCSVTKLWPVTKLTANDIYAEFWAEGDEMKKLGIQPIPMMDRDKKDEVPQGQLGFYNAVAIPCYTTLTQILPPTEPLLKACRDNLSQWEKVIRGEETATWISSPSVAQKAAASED

Assay [2] concerns the target human CYP2D6, CYP2D6 (gene 1565) (UniProt P10635). Kind of assay: NVS_ADME_hCYP2D6: NovaScreen (NVS) CYP450-related Enzyme Activity (ADME) Assay for human CYP2D6 (AID 2283107). The method, boiled down: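 Fluorescence readout of recombinant CYP2D6 (insect-cell derived) activity after 1 h incubation with test chemical. Acetonitrile served as baseline, loss-of-signal direction. Single-concentration duplicate screening at 10 uM preceded concentration-response retesting.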

Assay [3] deals with human CYP2C9, CYP2C9 (gene 1559) (UniProt P11712). Kind of assay: NVS_ADME_hCYP2C9: NovaScreen (NVS) CYP450-related Enzyme Activity (ADME) Assay for human CYP2C9 (AID 2283108). An outline of the steps: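 Cell-free assay of recombinant human CYP2C9 produced in Sf9 cells, with enzyme activity read by fluorescence intensity 0.75 h after compound addition. Loss of signal versus an acetonitrile negative control indicates inhibition. Primary screen used 10 uM in duplicate; actives were retested in concentration series.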

Assay [4] addresses Cytochrome P450 2C19 (Homo sapiens) (UniProt P33261). Kind of assay: NVS_ADME_hCYP2C19: NovaScreen (NVS) CYP450-related Enzyme Activity (ADME) Assay for human CYP2C19 (AID 2283113).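 Further: potency for inhibition seen as loss of fluorescent signal.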 The method, boiled down: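 Compounds first screened in duplicate at 10 uM, then confirmed in concentration series. Insect-cell-expressed human CYP2C19 turned over a fluorogenic substrate, and fluorescence was read after 1 h. Inhibition taken as signal loss relative to acetonitrile.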

In assay [5] the target is human Caspase 5 (CASP5), CASP5 (gene 838) (UniProt P51878). Kind of assay: NVS_ENZ_hCASP5: NovaScreen (NVS) Enzymatic Assay for human Caspase 5 (CASP5) (AID 2283137). The method, boiled down:
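Cell-free protease assay with bacterially expressed CASP5 and a fluorescent substrate, measured at 2 h. Values fitted relative to DMSO as baseline, from concentration-response series topping at 50 uM.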

Assay [6] has as its target human Ephrin type-A Receptor 1 (EphA1), EPHA1 (gene 2041) (UniProt P21709). As to the kind of experiment: NVS_ENZ_hEphA1: NovaScreen (NVS) Enzymatic Assay for human Ephrin type-A Receptor 1 (EphA1) (AID 2283158).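 Further: activity is signal loss versus DMSO meaning EphA1 kinase inhibition.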 An outline of the steps: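 Fluorescent substrate conversion, resolved by mobility-shift separation, measured 1 hour post-dosing using recombinant enzyme; signal loss relative to DMSO baseline. Single-concentration duplicates at 25 uM preceded singleton concentration series topping at 50 uM.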

Assay [7] has as its target sheep Cyclooxygenase-1 (Cox1), PTGS1 (gene 443551) (UniProt P05979). Kind of assay: NVS_ENZ_oCOX1: NovaScreen (NVS) Enzymatic Assay for sheep Cyclooxygenase-1 (Cox1) (AID 2283239).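 Further: actives reduce cyclooxygenase activity so potencies are for inhibitors.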 The method, boiled down:
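Colorimetric enzyme readout using sheep seminal-vesicle cyclooxygenase-1, measured 0.66 h post-dosing. Single-concentration duplicates at 25 uM first, then concentration series for actives, with DMSO as baseline and plate controls.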

The target in assay [8] is human Matrix Metalloproteinase-9 (MMP9), MMP9 (gene 4318) (UniProt P14780). Kind of assay: NVS_ENZ_hMMP9: NovaScreen (NVS) Enzymatic Assay for human Matrix Metalloproteinase-9 (MMP9) (AID 2283190).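 Further: cell-free recombinant MMP9 protease activity read by fluorescent substrate signal; active means inhibition seen as loss of fluorescence signal versus DMSO.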 An outline of the steps:
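Cell-free recombinant MMP9 enzyme activity measured by fluorescence intensity 1 h after dosing. Primary screen in duplicate at 25 uM, actives followed in concentration series; loss of signal relative to DMSO.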

Assay [9] has as its target human Beta-secretase (BACE), BACE1 (gene 23621) (UniProt P56817). Kind of assay: NVS_ENZ_hBACE: NovaScreen (NVS) Enzymatic Assay for human Beta-secretase (BACE) (AID 2283140).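 Further: hits are inhibitors that reduce fluorescent substrate signal versus DMSO.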 The method, boiled down: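 Recombinant BACE1 (SF9 extract) incubated with compound and fluorescent substrate, 1 h. Plates carried positive and DMSO negative controls. Initial single dose 25 uM, duplicate; confirmation by concentration series.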

SMILES strings stand for the structures. Results filed as inconclusive are left out. The source made the active and inactive calls. How the source made its calls: active means hit-call score of the fitted dose curve at least 0.9, where 1 is the maximum; inconclusive means response in the unintended direction; inactive means score below 0.9.

Sequence of human Ephrin type-A Receptor 1 (EphA1), EPHA1 (gene 2041) (P21709 whole entry, looked up): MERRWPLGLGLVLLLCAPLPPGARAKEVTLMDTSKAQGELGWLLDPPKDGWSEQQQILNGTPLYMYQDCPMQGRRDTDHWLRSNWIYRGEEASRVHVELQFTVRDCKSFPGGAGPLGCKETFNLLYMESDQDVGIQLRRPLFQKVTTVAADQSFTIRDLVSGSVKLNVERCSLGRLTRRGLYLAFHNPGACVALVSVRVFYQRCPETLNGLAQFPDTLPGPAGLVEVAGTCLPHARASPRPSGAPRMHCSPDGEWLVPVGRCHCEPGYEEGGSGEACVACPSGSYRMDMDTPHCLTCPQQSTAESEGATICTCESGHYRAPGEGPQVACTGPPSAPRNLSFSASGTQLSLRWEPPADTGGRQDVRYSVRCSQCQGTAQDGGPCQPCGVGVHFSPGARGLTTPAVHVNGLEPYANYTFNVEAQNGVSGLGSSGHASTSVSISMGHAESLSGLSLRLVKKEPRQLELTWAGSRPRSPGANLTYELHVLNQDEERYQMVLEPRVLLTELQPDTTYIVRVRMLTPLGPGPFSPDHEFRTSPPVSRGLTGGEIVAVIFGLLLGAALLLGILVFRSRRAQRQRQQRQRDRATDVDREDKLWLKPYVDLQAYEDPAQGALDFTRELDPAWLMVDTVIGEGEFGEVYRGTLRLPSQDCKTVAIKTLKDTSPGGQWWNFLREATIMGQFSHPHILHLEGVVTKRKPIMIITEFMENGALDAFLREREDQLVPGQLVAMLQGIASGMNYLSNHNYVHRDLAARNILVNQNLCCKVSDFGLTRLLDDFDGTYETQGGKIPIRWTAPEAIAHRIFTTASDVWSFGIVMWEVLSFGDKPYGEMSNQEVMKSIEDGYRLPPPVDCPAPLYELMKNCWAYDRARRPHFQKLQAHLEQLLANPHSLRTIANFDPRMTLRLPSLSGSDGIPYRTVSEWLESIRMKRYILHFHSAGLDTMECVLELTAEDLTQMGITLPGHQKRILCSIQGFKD
Sequence of sheep Cyclooxygenase-1 (Cox1), PTGS1 (gene 443551) (P05979 whole entry, looked up): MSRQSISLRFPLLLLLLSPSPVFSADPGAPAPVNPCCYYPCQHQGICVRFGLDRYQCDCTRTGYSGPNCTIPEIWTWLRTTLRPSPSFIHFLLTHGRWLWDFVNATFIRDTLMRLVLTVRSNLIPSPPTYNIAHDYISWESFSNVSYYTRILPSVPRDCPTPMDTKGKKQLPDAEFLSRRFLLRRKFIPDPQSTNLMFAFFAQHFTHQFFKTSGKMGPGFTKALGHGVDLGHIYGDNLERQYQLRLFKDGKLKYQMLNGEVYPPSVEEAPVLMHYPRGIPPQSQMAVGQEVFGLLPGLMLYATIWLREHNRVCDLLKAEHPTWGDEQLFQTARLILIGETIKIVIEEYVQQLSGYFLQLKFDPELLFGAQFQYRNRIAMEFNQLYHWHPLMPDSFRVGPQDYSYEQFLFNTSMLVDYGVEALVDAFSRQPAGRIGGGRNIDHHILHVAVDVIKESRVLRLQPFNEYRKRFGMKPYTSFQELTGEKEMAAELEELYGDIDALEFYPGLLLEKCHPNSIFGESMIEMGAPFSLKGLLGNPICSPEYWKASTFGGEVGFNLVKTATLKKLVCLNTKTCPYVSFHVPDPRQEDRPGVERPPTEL
Sequence of human Matrix Metalloproteinase-9 (MMP9), MMP9 (gene 4318) (P14780 whole entry, looked up): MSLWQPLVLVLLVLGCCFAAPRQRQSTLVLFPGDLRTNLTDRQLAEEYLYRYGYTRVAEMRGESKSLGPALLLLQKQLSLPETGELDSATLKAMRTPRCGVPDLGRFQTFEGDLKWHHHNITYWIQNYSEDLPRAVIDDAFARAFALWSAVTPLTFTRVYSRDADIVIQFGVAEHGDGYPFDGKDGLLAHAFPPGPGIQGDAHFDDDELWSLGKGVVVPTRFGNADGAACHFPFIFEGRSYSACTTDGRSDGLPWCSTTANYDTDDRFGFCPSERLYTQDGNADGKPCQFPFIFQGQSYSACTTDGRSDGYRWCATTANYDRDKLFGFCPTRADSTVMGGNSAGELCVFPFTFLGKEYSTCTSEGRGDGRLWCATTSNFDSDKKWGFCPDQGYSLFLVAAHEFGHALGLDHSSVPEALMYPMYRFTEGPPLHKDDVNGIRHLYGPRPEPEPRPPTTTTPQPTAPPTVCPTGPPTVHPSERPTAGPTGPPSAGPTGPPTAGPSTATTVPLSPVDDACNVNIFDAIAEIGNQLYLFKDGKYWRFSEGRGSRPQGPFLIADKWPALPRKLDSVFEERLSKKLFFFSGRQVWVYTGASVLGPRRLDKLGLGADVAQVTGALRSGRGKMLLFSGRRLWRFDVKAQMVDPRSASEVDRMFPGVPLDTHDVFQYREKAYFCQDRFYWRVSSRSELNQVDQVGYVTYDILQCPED
Sequence of human CYP2D6, CYP2D6 (gene 1565) (P10635 whole entry, looked up): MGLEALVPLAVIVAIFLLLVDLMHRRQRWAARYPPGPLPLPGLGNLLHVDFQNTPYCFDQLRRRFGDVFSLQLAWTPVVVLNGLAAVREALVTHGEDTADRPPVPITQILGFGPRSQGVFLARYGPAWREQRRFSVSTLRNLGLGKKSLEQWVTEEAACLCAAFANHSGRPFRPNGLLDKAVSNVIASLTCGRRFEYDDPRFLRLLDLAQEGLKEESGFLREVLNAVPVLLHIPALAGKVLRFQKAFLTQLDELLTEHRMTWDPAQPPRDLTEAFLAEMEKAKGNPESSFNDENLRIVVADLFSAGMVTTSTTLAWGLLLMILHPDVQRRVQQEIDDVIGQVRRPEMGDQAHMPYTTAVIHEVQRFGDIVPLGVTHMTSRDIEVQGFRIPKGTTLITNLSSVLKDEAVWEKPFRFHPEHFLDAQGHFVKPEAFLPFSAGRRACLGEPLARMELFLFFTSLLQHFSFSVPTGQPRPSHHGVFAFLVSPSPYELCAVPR
Sequence of human Caspase 5 (CASP5), CASP5 (gene 838) (P51878 whole entry, looked up): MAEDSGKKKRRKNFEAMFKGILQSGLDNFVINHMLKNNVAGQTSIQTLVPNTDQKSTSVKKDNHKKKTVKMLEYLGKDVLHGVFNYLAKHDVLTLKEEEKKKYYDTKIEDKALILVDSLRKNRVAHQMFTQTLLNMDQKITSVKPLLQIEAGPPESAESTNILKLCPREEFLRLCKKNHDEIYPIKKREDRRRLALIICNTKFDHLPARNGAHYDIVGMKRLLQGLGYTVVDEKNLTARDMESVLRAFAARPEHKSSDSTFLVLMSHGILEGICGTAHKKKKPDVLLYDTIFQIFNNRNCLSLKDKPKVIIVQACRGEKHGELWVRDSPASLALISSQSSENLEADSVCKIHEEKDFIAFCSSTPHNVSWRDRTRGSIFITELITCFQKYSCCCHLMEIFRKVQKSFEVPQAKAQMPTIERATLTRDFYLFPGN
Sequence of human Beta-secretase (BACE), BACE1 (gene 23621) (P56817 whole entry, looked up): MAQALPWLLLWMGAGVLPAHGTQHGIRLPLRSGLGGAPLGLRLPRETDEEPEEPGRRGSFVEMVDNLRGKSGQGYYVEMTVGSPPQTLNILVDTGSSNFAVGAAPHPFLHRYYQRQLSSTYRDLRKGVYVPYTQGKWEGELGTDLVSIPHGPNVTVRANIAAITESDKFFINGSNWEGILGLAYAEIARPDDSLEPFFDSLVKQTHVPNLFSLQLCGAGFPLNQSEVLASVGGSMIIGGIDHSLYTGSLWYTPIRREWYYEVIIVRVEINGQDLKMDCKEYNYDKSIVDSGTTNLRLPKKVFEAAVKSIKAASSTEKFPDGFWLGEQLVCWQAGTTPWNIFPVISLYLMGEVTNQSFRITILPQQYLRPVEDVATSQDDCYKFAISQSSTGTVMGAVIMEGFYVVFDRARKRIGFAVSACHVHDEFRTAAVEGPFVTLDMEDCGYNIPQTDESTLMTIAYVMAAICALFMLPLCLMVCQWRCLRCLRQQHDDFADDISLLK

On to `CC1(C)[C@H](C(=O)OCc2cccc(Oc3ccccc3)c2)[C@@H]1C=C(Cl)Cl`, for which, in [1], the molecule was called inactive.

For the molecule `Nc1ccc(F)c([N+](=O)[O-])c1`, the call in [2] and in [3] was inactive. Besides, the AC50 in assay [4] is 0.0662 µM (active).

Take `Nc1cc(N)cc(C(=O)O)c1`: the AC50 in assay [5] was 19.9 µM (active).

Regarding `OCC(CO)(CO)COCC(CO)(CO)CO`, the result in assay [6] was inactive. The half-maximal activity concentration (AC50) in assay [1] was 23.1 µM (active).

In the case of `CC(C)(CO)[N+](=O)[O-]`, the result in assay [7] was inactive.

For `CCCCCCCCC`, the AC50 in assay [8] was 25 µM (active). Besides, in assay [7], the molecule was classed as inactive.

Regarding `CC(C)[C@H]1CC[C@@H](C)CC1=O`, the call in assay [6] was inactive.

On to `Cc1c(Cl)c(=O)oc2cc(O)ccc12`, for which the AC50 in [1] was 0.582 µM (active).

With `CCO[Si](CCCS)(OCC)OCC`, the result in [6] was inactive. Besides, the AC50 in assay [8] is 1.65 µM (active); in assay [1], 32.1 µM (active).

In the case of `O=c1[nH]nnc2ccccc12`, the half-maximal activity concentration (AC50) in assay [7] is 0.401 µM (active).

For the molecule `N#Cc1ccccc1`, the molecule was classed as inactive in assay [9].

Source of the values: PubChem BioAssay (EPA / NIEHS).
